The values that follow come from PubChem BioAssay (NCATS).

Records with an inconclusive call do not appear. The source made the active and inactive calls. Unless noted, calls follow the shape of the dose curve; as a rule, active = well fitted curve in the direction sought with a large enough effect; inconclusive = small, poorly fitted or top-dose-only effect, or another doubt; inactive = no such curve, though single readings can be large; an effect the other way counts as inactive or inconclusive.

The nature of experiment [1]: qHTS assay for small molecule antagonists of peroxisome proliferator-activated receptor delta signaling (AID 588535; active = well fitted inhibition curve with a large enough effect in the signal ratio, with a control signal flat, not every such curve was filed as active; the % refers to the signal ratio;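 as to max response: cells co-treated with a PPAR-delta agonist as stimulator during compound exposure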). The conditions noted are these: HEK293T PPARd-UAS-bla, beta-lactamase FRET ratio, 18 h; 460 nm channel. An outline of the steps: (§1)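 Antagonist-mode qHTS using GeneBLAzer PPAR-delta-UAS-bla HEK293T cells; compound exposure 18 hrs at 37 C over a titration. Ratiometric CCF4 fluorescence at 460/530 nm; concentration-response points fitted to the Hill equation.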

Experiment [2] deals with Peroxisome proliferator-activated receptor delta (Homo sapiens) (UniProt Q03181). The description is as above. An outline of the steps: as §1
Sequence of Peroxisome proliferator-activated receptor delta (Homo sapiens) (Q03181 whole entry, looked up): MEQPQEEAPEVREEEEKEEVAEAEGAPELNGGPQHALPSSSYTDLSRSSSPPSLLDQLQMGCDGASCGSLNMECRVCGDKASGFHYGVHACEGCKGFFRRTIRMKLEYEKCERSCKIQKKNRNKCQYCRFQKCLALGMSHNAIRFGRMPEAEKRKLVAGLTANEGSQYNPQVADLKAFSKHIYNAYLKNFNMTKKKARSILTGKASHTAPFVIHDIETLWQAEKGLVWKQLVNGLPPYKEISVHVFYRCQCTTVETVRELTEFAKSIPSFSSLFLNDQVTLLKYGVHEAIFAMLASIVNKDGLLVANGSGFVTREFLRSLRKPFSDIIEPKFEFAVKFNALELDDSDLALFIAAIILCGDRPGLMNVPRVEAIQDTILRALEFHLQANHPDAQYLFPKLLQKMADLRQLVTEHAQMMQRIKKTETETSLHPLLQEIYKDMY
Experiment [3] addresses Peroxisome proliferator-activated receptor gamma (Homo sapiens) (UniProt P37231). The experiment in a line: qHTS assay for small molecule agonists of peroxisome proliferator-activated receptor gamma signaling (AID 588536; active = well fitted curve in the direction sought with a large enough effect in the signal ratio, with a control signal flat, not every such curve was filed as active; the % refers to the signal ratio;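 also: 0% = DMSO basal wells and 100% = rosiglitazone at 2 µM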). An outline of the steps: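 This is an agonist-mode beta-lactamase reporter assay in HEK293 PPAR-gamma-UAS-bla cells with 1% charcoal/dextran FBS. Compound titrations ran 16 h at 37 C before CCF4 detection. EC50 and efficacy are Hill fits scaled to 2 uM rosiglitazone (100%) and DMSO basal.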

Experiment [4] deals with Retinoic acid receptor RXR-alpha (Homo sapiens) (UniProt P19793). The experiment can be described thus: qHTS assay for small molecule antagonists of retinoid X receptor alpha signaling (AID 588546; active = well fitted inhibition curve with a large enough effect in the signal ratio, with a control signal flat, not every such curve was filed as active; the % refers to the signal ratio;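 also: cells stimulated with 9-cis-retinoic acid as agonist; % is scaled to controls: 0 for no effect and ±100 for the full control effect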). As to conditions: HEK293T RXRa-UAS-bla, beta-lactamase ratio, antagonist mode. An outline of the steps:
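Beta-lactamase reporter inhibition, read as CCF4 fluorescence ratio (ex 405, em 460/530 nm) after 2 h at RT. HEK293T UAS-bla cells, 2500/well, were stimulated with 9-cis-RA at 500 or 100 nM final alongside test compound for 18 h at 37 C.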
For orientation: Quantitative high-throughput screening tests each substance at several concentrations.

Experiment [5] is described as follows: NFAT Signaling Pathway (AID 444; active = well fitted curve in either direction with a large enough effect, not every such curve was filed as active;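 also: carbachol stimulus at about its EC50 of 1 µM final; % is scaled to controls: 0 for no effect and ±100 for the full control effect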). As to conditions: Jurkat NFAT-bla M1, carbachol, beta-lactamase ratio, 5 h; at 17.2 µM (top of the series) unless noted. An outline of the steps: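 Read-out: CCF4 FRET ratio (460 nm/530 nm) after 1 h RT dye loading, used for %activity and AC50 from titration series. Cells: Jurkat NFAT-β-lactamase/M1 line, treated with compound plus 1 uM carbachol for 5 h, 37 °C.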

The target in experiment [6] is Guanine nucleotide-binding protein G(i) subunit alpha-1 (Homo sapiens) (UniProt P63096). The experiment can be described thus: qHTS Assay for Inhibitors of RGS12 GoLoco Motif Activity (Green Fluorophore) (AID 879). Also: potency is read from the fitted curve at half-maximal effect. In outline:
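A drop in FITC polarization marked displacement of the FITC-tagged RGS12 GoLoco peptide (10 nM) from Gαi1 (50 nM). Compounds were incubated 10 min at room temperature in Tris pH 7.5 buffer containing 150 mM NaCl, 0.1 mM GDP and 0.05% NP40; unlabeled peptide titration served as control.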

Experiment [7] has as its target Muscarinic acetylcholine receptor M1 (Rattus norvegicus) (UniProt P08482). The experiment in a line: qHTS Assay for Antagonists of Acetylcholine Muscarinic M1 Receptor: Kinetic Measurement of Intracellular Calcium Response (AID 943).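 Also: Fluo-4 calcium signal as peak divided by basal fluorescence over 4 min; nearly all actives have a fitted effect of over 75% in size.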 An outline of the steps: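 Quantitative HTS in CHO-M1 (rat receptor) cells: 10 min compound exposure ahead of 100 nM carbachol, Fluo-4 fluorescence followed 4 min, value expressed as peak-to-basal ratio.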

Experiment [8] addresses Pyruvate kinase (Leishmania mexicana) (UniProt Q27686). The experiment can be described thus: qHTS Validation Assay for Inhibitors of Leishmania Mexicana Pyruvate Kinase (AID 945).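 Also: 0% = DMSO only neutral control wells.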 In outline:
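Purified LmPYK (E451W mutant, 0.2 nM) was incubated 1 h at room temperature with 0.5 mM PEP and 0.1 mM ADP in 50 mM imidazole pH 7.2, 50 mM KCl, 7 mM MgCl2; ATP formed was read by PKLight luminescence, normalized to DMSO wells.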

Experiment [9] deals with Alpha-galactosidase A (Homo sapiens) (UniProt P06280). The experiment in a line: Counterscreen for Glucocerebrosidase Inhibitors: qHTS Assay for Human alpha-Galactosidase at pH 4.5 (AID 992). Also: 0% is about no effect. In outline:
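Fluorogenic 1536-well qHTS at pH 4.5 (citrate, Tween-20): 2 nM enzyme, 80 uM 4-MU-alpha-galactoside, 20 min room temperature, NaOH/glycine stop. Titration 0.7 nM to 77 uM, data normalized to no-enzyme and full-activity controls, Hill-fitted AC50.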
(The purpose of a counterscreen is to sort out artefacts and off-target activity.)

For experiment [10], the target named is Peroxisome proliferator-activated receptor gamma (Homo sapiens) (UniProt P37231). The experiment can be described thus: qHTS assay for small molecule antagonists of peroxisome proliferator-activated receptor gamma signaling (AID 588537; active = well fitted inhibition curve with a large enough effect in the signal ratio, with a control signal flat, not every such curve was filed as active; the % refers to the signal ratio;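 also: reporter cells co-stimulated with 50 nM rosiglitazone agonist during compound treatment; % of control where 0% means no effect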). An outline of the steps: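 Cell-based beta-lactamase assay; GW9662 served as the antagonist control. Stimulation used rosiglitazone, final 50 nM, 16 h, 37 C.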
Sequence of Peroxisome proliferator-activated receptor gamma (Homo sapiens) (P37231 whole entry, looked up): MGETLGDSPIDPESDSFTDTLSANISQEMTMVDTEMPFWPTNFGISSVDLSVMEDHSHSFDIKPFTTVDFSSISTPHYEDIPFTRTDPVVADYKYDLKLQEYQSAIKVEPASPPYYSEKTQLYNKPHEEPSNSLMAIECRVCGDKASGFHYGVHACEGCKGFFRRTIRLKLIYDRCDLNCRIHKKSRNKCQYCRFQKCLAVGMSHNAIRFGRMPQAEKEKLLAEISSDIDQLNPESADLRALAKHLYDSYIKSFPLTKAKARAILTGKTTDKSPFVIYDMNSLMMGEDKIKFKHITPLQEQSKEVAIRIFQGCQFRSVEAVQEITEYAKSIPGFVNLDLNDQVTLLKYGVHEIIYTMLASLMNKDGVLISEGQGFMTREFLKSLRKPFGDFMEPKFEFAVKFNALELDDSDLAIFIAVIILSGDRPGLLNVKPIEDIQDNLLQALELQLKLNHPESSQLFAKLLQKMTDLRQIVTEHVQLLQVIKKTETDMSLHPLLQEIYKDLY

For experiment [11], the target named is Cytochrome P450 3A4 (Homo sapiens) (UniProt P08684). The experiment can be described thus: qHTS Assay for Activators of Cytochrome P450 3A4 (AID 885). Also: nearly all actives have a fitted effect of over 65% in size. An outline of the steps:
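Luminescent readout of luciferin formed from 25 uM Luciferin-PPXE (KM level) by 20 nM CYP3A4 in 200 mM KPO4, with 60 min NADPH-driven reaction at room temperature after 10 min compound exposure. Ketoconazole (57 uM) defined 100% inhibition.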

For experiment [12], the target named is Bile acid receptor (Homo sapiens) (UniProt Q96RI1). The experiment can be described thus: qHTS assay for small molecule antagonists of farnesoid X receptor signaling (AID 588526; calls by dose curve; also: % is scaled to controls: 0 for no effect and ±100 for the full control effect). In outline: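 Beta-lactamase reporter antagonist mode: HEK293T FXR-UAS-bla cells, titrated compound, CDCA stimulation, 16 h 37 C, CCF4 dye 2 h RT. Data normalized to CDCA 50 uM and DMSO; Hill-fit IC50.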
Sequence of Bile acid receptor (Homo sapiens) (Q96RI1 whole entry, looked up): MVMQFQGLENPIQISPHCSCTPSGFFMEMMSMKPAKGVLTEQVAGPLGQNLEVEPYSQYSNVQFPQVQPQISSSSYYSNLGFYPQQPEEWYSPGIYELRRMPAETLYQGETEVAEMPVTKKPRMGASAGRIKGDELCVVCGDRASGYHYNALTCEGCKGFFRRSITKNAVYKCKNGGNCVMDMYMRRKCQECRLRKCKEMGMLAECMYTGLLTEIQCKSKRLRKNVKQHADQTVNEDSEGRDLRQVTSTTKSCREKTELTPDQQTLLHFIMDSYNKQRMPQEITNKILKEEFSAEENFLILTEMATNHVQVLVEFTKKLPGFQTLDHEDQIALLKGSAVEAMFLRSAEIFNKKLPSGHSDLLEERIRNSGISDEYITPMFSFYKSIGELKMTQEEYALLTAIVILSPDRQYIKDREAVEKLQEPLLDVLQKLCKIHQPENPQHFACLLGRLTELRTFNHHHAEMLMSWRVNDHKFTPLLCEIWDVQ

The target is the same in experiment [13]. The experiment in a line: qHTS assay for small molecule agonists of farnesoid X receptor signaling (AID 588527; calls by dose curve;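 also: 0% = vehicle basal and 100% = reference agonist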). As to conditions: HEK293T FXR-UAS-bla, beta-lactamase ratio, 16 h; activation: stronger effect = higher value. In outline: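 Agonist-mode beta-lactamase reporter in GeneBLAzer FXR-UAS-bla HEK293T cells, titration up to 92 uM, 16 h exposure at 37 C, CCF4 fluorescence. Response scaled to DMSO (0%) and 100 uM chenodeoxycholic acid (100%), then Hill-fitted for EC50 and efficacy.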

A short description of experiment [14]: qHTS assay for small molecule agonists of retinoid X receptor alpha signaling (AID 588544). As to conditions: HEK293T RXRa-UAS-bla, beta-lactamase reporter, 18 h; 530 nm emission.
Experiment [15] deals with Androgen receptor (Homo sapiens) (UniProt P10275). The experiment in a line: qHTS assay for small molecule agonists of androgen receptor signaling (AID 588515; active = well fitted curve in the direction sought with a large enough effect in the signal ratio, with a control signal flat; the % refers to the signal ratio; also: % is scaled to controls: 0 for no effect and ±100 for the full control effect). The conditions noted are these: AR-UAS-bla HEK293, beta-lactamase ratio, agonist 16 h; stronger effect = higher value. An outline of the steps: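 Stimulation of an AR-responsive β-lactamase reporter in GripTite HEK293 cells was measured after 16 h compound exposure at 37 °C, via CCF4 fluorescence after 2 h RT. EC50 from Hill fits, normalized to R1881 at 30 nM.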
Sequence of Androgen receptor (Homo sapiens) (P10275 whole entry, looked up): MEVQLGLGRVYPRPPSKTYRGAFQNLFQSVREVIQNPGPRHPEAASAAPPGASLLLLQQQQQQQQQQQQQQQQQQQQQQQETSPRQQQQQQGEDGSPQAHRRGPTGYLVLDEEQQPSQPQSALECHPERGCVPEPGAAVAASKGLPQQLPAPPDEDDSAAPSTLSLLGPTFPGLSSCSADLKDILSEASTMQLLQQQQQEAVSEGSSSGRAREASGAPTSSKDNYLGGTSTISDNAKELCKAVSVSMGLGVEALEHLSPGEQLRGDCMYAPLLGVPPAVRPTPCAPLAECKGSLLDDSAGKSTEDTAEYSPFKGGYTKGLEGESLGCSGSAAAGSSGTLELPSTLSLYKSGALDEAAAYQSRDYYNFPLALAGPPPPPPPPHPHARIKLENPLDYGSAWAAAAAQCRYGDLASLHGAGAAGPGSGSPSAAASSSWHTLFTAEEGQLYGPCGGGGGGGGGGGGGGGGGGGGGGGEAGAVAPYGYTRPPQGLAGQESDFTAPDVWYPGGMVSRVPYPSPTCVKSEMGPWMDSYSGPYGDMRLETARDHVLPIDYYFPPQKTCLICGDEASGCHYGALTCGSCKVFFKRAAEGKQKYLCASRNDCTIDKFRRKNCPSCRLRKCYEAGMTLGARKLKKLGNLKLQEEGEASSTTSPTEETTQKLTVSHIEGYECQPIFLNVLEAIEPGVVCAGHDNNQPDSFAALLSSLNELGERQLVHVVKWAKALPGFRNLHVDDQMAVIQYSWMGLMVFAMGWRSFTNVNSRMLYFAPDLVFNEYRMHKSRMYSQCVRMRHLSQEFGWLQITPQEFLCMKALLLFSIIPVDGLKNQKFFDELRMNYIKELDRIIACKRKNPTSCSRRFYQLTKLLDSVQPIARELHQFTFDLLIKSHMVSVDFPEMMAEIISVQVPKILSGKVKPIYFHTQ

Experiment [16] shares this target. The experiment can be described thus: qHTS assay for small molecule antagonists of androgen receptor signaling (AID 588516; active = well fitted curve in the direction sought with a large enough effect in the signal ratio, with a control signal flat, not every such curve was filed as active; the % refers to the signal ratio; also: % is scaled to controls: 0 for no effect and ±100 for the full control effect). An outline of the steps:
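Cells were plated and incubated 5 h, compounds added in titration, then R1881 (10 nM final) as agonist. After 16 h at 37 C, CCF4 substrate was loaded for 2 h at room temperature and fluorescence measured.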

The nature of experiment [17]: Inducers of the Endoplasmic Reticulum Stress Response (ERSR) in human glioma: Validation (AID 504836). Also: 0% is about no effect. An outline of the steps:
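ERSR induction read as luciferase luminescence (Bright-Glo, 10 min at room temperature) in stably transfected human U87-MG glioma cells exposed to compounds for 16 h, using GRP78 as sensor.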

The nature of experiment [18]: S16 Schwann cell PMP22 intronic element firefly luciferase assay (AID 624032).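 Also: plate controls were DMSO for no effect and PTC124 positive control mean for full effect; nearly all actives have a fitted effect of over 30% in size.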 An outline of the steps: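 Luciferase reporter of PMP22 intronic-element expression in stably transfected S16 rat Schwann cells, read by ONE-Glo luminescence after 24 h compound exposure at 37 C. Activity scaled between DMSO (0%) and positive-control PTC124; concentration-effect curves quality-classified.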

Sequence of Cytochrome P450 3A4 (Homo sapiens) (P08684 whole entry, looked up): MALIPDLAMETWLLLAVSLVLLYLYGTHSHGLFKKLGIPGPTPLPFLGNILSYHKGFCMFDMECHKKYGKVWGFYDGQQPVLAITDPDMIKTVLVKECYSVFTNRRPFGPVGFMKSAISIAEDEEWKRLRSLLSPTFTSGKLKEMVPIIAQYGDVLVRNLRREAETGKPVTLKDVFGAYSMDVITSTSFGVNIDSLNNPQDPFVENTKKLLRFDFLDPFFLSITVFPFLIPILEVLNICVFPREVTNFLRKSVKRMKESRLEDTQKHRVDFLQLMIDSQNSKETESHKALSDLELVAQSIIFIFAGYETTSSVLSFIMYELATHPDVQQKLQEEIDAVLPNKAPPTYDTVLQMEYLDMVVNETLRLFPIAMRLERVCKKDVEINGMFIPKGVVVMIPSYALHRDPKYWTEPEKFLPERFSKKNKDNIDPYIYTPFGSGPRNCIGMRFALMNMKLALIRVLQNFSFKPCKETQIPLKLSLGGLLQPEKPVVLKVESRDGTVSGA
Sequence of Retinoic acid receptor RXR-alpha (Homo sapiens) (P19793 whole entry, looked up): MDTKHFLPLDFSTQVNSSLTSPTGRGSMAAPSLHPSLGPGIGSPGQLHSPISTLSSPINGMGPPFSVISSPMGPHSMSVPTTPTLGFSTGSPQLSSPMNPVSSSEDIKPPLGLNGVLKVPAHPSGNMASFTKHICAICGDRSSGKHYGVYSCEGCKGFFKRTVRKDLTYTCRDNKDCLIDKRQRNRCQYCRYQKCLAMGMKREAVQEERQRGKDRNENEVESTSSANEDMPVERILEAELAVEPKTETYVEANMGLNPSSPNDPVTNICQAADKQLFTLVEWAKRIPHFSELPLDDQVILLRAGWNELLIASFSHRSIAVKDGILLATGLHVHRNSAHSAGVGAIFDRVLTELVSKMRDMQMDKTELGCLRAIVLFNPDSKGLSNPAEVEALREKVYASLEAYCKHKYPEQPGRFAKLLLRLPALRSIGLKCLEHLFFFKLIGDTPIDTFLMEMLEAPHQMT
Sequence of Guanine nucleotide-binding protein G(i) subunit alpha-1 (Homo sapiens) (P63096 whole entry, looked up): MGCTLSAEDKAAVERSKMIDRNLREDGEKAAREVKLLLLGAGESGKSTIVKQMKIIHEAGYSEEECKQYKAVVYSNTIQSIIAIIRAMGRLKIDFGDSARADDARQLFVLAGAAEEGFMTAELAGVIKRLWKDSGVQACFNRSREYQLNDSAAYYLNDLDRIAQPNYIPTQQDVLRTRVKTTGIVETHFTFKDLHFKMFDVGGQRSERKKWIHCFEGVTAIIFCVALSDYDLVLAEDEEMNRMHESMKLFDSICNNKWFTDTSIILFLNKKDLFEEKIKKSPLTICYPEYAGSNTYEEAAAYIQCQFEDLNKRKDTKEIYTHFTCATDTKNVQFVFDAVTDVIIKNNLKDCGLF
Sequence of Alpha-galactosidase A (Homo sapiens) (P06280 whole entry, looked up): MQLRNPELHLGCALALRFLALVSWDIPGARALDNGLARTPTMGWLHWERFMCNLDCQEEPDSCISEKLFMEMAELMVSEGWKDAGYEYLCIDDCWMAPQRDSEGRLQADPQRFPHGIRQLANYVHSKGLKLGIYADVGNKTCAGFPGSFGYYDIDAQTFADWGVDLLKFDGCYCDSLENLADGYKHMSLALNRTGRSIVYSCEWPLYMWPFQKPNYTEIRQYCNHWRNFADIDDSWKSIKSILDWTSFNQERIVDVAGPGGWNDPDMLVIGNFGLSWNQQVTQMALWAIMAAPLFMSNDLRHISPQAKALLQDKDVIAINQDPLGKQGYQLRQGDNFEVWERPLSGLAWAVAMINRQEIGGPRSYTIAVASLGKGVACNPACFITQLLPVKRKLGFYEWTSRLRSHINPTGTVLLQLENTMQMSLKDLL
Sequence of Pyruvate kinase (Leishmania mexicana) (Q27686 2-499 E452W): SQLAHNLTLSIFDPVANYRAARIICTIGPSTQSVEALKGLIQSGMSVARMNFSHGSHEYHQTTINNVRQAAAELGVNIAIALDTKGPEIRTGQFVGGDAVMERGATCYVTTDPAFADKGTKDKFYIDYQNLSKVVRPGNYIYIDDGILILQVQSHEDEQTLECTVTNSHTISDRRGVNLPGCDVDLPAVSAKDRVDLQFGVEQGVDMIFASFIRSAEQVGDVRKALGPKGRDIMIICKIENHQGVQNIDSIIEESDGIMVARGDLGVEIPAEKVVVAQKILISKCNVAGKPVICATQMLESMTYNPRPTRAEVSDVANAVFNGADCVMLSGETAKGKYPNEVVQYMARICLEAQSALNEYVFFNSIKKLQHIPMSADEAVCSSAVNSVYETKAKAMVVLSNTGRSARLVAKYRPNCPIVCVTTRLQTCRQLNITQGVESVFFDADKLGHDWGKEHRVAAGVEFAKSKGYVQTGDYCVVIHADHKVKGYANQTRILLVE

For `C#CCO`, the max response is 29.5% in [1] and 24.4% (inactive) in experiment [4]. Besides, the Potency result in experiment [2] and in [3] was “inactive” throughout.

On to `Cn1c(O)c(C(=O)c2ccccc2Cl)c(=O)n(C)c1=O`, for which the activity change, negative = inhibition in [5] was 6.46% (inactive).

On to `Oc1cc2c(cc1O)[C@H]1c3ccccc3CN[C@@H]1CC2`, for which the activity change, negative = inhibition in experiment [5] was -4.87% [at 38 µM] (inactive). The Potency entry in experiment [6], in [7] and in experiment [8] was “inactive” each time. For the same molecule, in [9], the call was inactive.

In the case of `O=C(CCl)c1ccccc1`, the max response was 18.1% in [1] and 9.61% (inactive) in experiment [4]. Moreover, the Potency entry in [2] and in experiment [10] was “inactive” throughout.

With `CCN(CC)CCN=C(C)c1c(O)n(-c2ccccc2OC)c(=O)[nH]c1=O`, the activity change, negative = inhibition in experiment [5] is -15.6% (inactive).

As for `CC(=O)[O-].CC(=O)[O-].O.O.[Cd+2]`, in [11], the Potency entry is “inactive”.

Consider `O=C(O)C1C(C(=O)O)C2(Cl)C(Cl)=C(Cl)C1(Cl)C2(Cl)Cl` (centres undefined), for which the Potency result in [12] is “inactive”. For the same molecule, the activation in experiment [13] was 0.987% (inactive). The max response is -3.38% in experiment [14] and -12.3% (inactive) in experiment [4].

With `CC(C)[C@@]1(NC(=O)[C@@H]2C=C3c4cccc5[nH]cc(c45)C[C@H]3N(C)C2)O[C@@]2(O)[C@@H]3CCCN3C(=O)[C@H](Cc3ccccc3)N2C1=O`, in [5], the activity change, negative = inhibition is -19% (inactive).

Turning to `Nc1ccccc1C(=O)OCCc1ccccc1`, the Potency entry in experiment [11] and in experiment [10] was “inactive” throughout.

For the molecule `O=[N+]([O-])C(Br)Br`, the activation in experiment [15] is 6.33% (inactive). For the same molecule, the Potency result in experiment [16], in experiment [2], in experiment [3] and in [10] was “inactive” each time. In addition, the max response in [1] is -33.2%.

Take `Clc1ccc(C(c2ccc(Cl)cc2)C(Cl)Cl)cc1`: the activation in experiment [13] was 3.84% (inactive). The results for the max response in [1] and in experiment [14] were -7.51% and -1.02%, respectively. The Potency entry in experiment [2] is “inactive”.

In the case of `CC(C)CC(C)Nc1ccc(Nc2ccccc2)cc1` (centres undefined), the Potency result in experiment [11] was “inactive”. Further, the max response in experiment [4] is -33.2% (inactive).

Regarding `COC[C@H]1OC(=O)c2coc3c2[C@@]1(C)C1=C(C3=O)[C@H]2CCC(=O)[C@@]2(C)C[C@H]1OC(C)=O`, the Potency in [6] was 25.1 µM (active). Moreover, the Potency result in experiment [11], in experiment [7] and in experiment [8] was “inactive” each time. Moreover, the result in experiment [9] was inactive.

Consider `CC1(C)C(=O)N(CCN2CCC(C(=O)c3ccc(F)cc3)CC2)c2ccccc21`, for which the molecule was called inactive in experiment [17].

Turning to `COc1ccccc1CNCCCCCCNCCCCCCCCNCCCCCCNCc1ccccc1OC`, in experiment [17], the molecule was classed as inactive.

As to `Nc1ncnc2c1c(-c1ccc(Oc3ccccc3)cc1)cn2C1CCCC1`, in [17], the molecule was called inactive.

In the case of `CCCCOC(=O)NS(=O)(=O)c1sc(CC(C)C)cc1-c1ccc(Cn2c(CC)nc3c(C)cc(C)nc32)cc1`, in [17], the molecule was classed as inactive.

Take `OCC(O)[C@H]1O[C@@H]2O[C@H](C(Cl)(Cl)Cl)O[C@@H]2[C@H]1O` (some centres undefined): the Potency entry in experiment [18] is “inactive”.

Consider `[S]=[Sb][S][Sb]=[S]`, for which the Potency result in experiment [18] was “inactive”.

In the case of `C[C@H](N)Cc1ccccc1`, the Potency result in experiment [18] is “inactive”.

Take `OC[C@@H](O)[C@H]1O[C@@H]2OC(C(Cl)(Cl)Cl)O[C@H]2[C@H]1O` (some centres undefined): the Potency entry in experiment [18] was “inactive”.

In the case of `CC1OC(O[C@H]2C[C@@H](O)[C@]3(CO)[C@@H]4C(CC[C@]3(O)C2)[C@@]2(O)CC[C@H](C3=CC(=O)OC3)[C@@]2(C)C[C@H]4O)C(O)C(O)C1O` (some centres undefined), the Potency entry in experiment [18] is “inactive”.
